Here are results for 60 molecules from ChEMBL document CHEMBL3433997, “St. Jude Leishmania screening dataset” (2016).

Holding throughout (format): functional
Experiment [1] addresses Solute carrier family 2, facilitated glucose transporter member 1 (Homo sapiens) (UniProt P11166). Put plainly: ST_JUDE_LEISH: Cytotoxicity at 2uM final concentration against transgenic Leishmania Mexicana promastigotes LmGLUT1 that are glucose transport deficient and complemented with the human glucose transporter GLUT1. Activity is measured by DNA content using SYBR green in vitro.

The target of experiment [2] is Hexose transporter 1 (Plasmodium falciparum) (UniProt O97467). The experiment in a line: ST_JUDE_LEISH: Cytotoxicity at 2uM final concentration against transgenic Leishmania Mexicana promastigotes LmPfHT that are glucose transport deficient and complemented with the Plasmodium falciparum hexose transporter. Activity is measured by DNA content using SYBR green in vitro.

The target of experiment [3] is Glucose transporter (Leishmania mexicana) (UniProt O61059). The experiment in a line: ST_JUDE_LEISH: Cytotoxicity at 2uM final concentration against transgenic Leishmania Mexicana promastigotes LmGT2 that are glucose transport deficient and complemented with the L. Mexicana glucose transporter 2. Activity is measured by DNA content using SYBR green in vitro.

In general, inhibition refers to the drop in the measured response relative to a control, in per cent.

Sequence of Solute carrier family 2, facilitated glucose transporter member 1 (Homo sapiens) (P11166 whole entry): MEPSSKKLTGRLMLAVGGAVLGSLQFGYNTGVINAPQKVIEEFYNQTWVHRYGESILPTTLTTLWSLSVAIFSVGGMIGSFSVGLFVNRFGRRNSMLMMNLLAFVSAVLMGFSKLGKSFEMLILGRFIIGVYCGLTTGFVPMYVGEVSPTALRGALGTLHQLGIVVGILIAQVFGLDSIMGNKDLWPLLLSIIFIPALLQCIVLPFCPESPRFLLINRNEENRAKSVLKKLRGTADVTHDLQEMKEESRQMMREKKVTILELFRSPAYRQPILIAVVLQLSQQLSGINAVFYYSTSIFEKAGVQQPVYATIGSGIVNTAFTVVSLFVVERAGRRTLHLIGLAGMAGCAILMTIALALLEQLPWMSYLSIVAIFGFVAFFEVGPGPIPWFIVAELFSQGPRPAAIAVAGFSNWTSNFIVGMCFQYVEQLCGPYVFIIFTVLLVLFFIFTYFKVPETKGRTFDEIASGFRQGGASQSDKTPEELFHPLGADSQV

Turning to `CN1C(=O)C(=NN=C(S)N2CCOCC2)c2ccccc21`, the inhibition in experiment [1] amounted to 23.4%; in experiment [2], 63.9%; in experiment [3], 12.7%.
As for `O=C(Nc1ccc(OC2CCN(Cc3ccsc3)C2)c(Cl)c1)c1ccco1` (stereo not given), the inhibition was determined as 0.28% in experiment [1], 1.35% in experiment [2] and 0.21% in experiment [3].
On to `CCCCCCc1cc(OC)c(OC)cc1C(C)Nc1ccnc2cc(Cl)ccc12` (stereo not given), for which the inhibition in experiment [1] was 8.21%; in experiment [2], 5.09%; in experiment [3] it was 0.14%.
For the molecule `Cc1ccc(NC(=O)C(C)Sc2nnc(-c3ccccc3Br)[nH]2)cc1` (stereo not given), the inhibition in experiment [1] was -1.5%; in experiment [2], -2.48%; in experiment [3], -0.33%.
For `O=C(Nc1ccc(-c2ccc(-c3nc4cc(C(F)(F)F)ccc4[nH]3)s2)cc1)c1c[nH]cn1` the same measures were 3.09%, 7.24% and 8.27%.
For `Nc1nc(N)c2c(ccc3nn(C4CCCC4)cc32)n1`, the inhibition in experiment [1] amounted to 10.1%; in experiment [2], 9.8%; in experiment [3] it was 5.28%.
For `CCN1CCC(N(CCCCCCc2ccc(C(F)(F)F)cc2)C(=O)Cn2c(CCc3cccc(F)c3F)cc(=O)c3ccccc32)CC1` the same measures were 5.17%, 3.94% and 2.53%.
For `CCC(C)(C)n1c(C)cc2c3c(N)nc(N)nc3ccc21` the same measures were 71.7%, 77.2% and 63.6%.
`CCN(CC)CCN(Cc1ccc(-c2ccc(C(F)(F)F)cc2)cc1)C(=O)Cn1c(CCc2cccc(F)c2F)nc(=O)c2cc(C)ccc21`: the inhibition in experiment [1] is 5.28%; in experiment [2], 9.2%; in experiment [3], 7.16%.
For `N=C(N)NN=CC(=O)Nc1cc([N+](=O)[O-])cc([N+](=O)[O-])c1` the same measures were 8.23%, 7.12% and 6.66%.
In the same order, the values of `Cc1ccccc1Nc1nc(NCc2ccccc2)nc2ccccc12` are 14.9%, 10.9% and 5.77%.
For the molecule `c1ccc(CCNCc2cccc(-c3ccc(CNc4ccc5ncccc5c4)cc3)c2)cc1`, the inhibition is 4.72% in experiment [1], 3.92% in experiment [2] and 3.8% in experiment [3].
For `Cc1cccc2nc(-c3ccc(-c4cccc(CN5CCC(C(N)=O)CC5)c4)s3)[nH]c12` the same measures were -1.68%, 2.17% and 1.29%.
For `NC(=O)c1cc2nc(NC3CCC3)nc(Nc3cccc4[nH]ncc34)c2[nH]1` the same measures were -0.69%, -0.16% and -1.17%.
For `CN1CCCC1CNS(=O)(=O)c1ccc(C(=O)NCC2CC2)cc1` (stereo not given) the same measures were 1.51%, 2.45% and 1.36%.
Regarding `Oc1ccc(CCNc2nc(NCCCOc3ccccc3-c3cccnc3)nc(N3CCNCC3)n2)cc1`, the figures for the inhibition in experiment [1], in experiment [2] and in experiment [3] were 5.04%, 7.86% and 5.99%, respectively.
In the same order, the values of `COC(=O)Cn1c(C2CCN(CC3CCN(C(=O)/C=C/c4ccc(Cl)c(Cl)c4)CC3)CC2)nc2ccccc21` are 3.09%, 0.62% and 2.04%.
In the same order, the values of `COc1cc2nc(SCC(C)C)n(CCCn3ccnc3)c(=N)c2cc1OC` are 3.51%, 6.49% and 3.6%.
In the same order, the values of `Cc1ccc(Cc2cccc3nc(N)nc(N)c23)cc1` are 1.2%, 0.71% and -0.6%.
With `OCc1ccc(-c2cncc(Nc3ccc(F)c(Cl)c3)c2)cc1`, the inhibition was 3.7% in experiment [1], 4.21% in experiment [2] and 1.04% in experiment [3].
`CCCOc1ccccc1-c1nc2[nH]c3c(c2c(=O)[nH]1)CCN(C)C3`: the inhibition in experiment [1] is -1.19%; in experiment [2], -0.54%; in experiment [3] it was -1.12%.
In the same order, the values of `O=S(=O)(NCCN1CCCC1)c1ccc(-c2ccc(CNCc3ccsc3)cc2)cc1` are 13.4%, 6.54% and 5.55%.
For `O=C(Nc1cccc(CN2CCCN(CC3CC3)CC2)c1)c1ccc(Cl)c(Cl)c1` the same measures were 10.8%, 10.2% and 12.6%.
On to `CCN(CC)CCN(Cc1ccc(-c2ccc(C(F)(F)F)cc2)cc1)C(=O)Cn1cc(Cc2cnn(C)c2)c(=O)n2nc(-c3ccccc3)cc12`, for which the values for the inhibition in experiment [1], in experiment [2] and in experiment [3] were 4.45%, 4.37% and 4.16%, respectively.
In the same order, the values of `CCN(CC)S(=O)(=O)c1ccc(C(C)NC(=O)c2ccccc2COc2ccccc2)cc1` (stereo not given) are 6.67%, 5.1% and 5.03%.
For `CN1CCCc2ccc(NC(=O)c3cc(-c4ccc(Cl)cc4)cs3)cc2C1` the same measures were 1.97%, 4.89% and 1.2%.
For `CCOc1ccccc1C=CC(=O)Nc1ccc2nc(N3CCN(C)CC3)cc(C)c2c1` the same measures were 5.87%, 2.96% and 4.24%.
With `NC(=O)c1cccc(Nc2nccc(Nc3ccc(Oc4ccc5ccccc5c4)cc3)n2)c1`, the inhibition turned out to be 5.67% in experiment [1], 4.45% in experiment [2] and 0.97% in experiment [3].
As for `COc1cc(NC(=O)c2ccc3c(=O)n(Cc4ccccc4)c(=S)[nH]c3c2)cc(OC)c1OC`, the inhibition worked out at 5.79% in experiment [1], 7.58% in experiment [2] and 7.73% in experiment [3].
In the same order, the values of `CCCC(CCC)n1ccc2c3c(N)nc(N)nc3ccc21` are 59.8%, 70.1% and 44.5%.
For `Cc1cc(O)c2c3c1C(=O)C=C1C3c3c(c(O)cc(O)c3C(=O)C1(C)C)C2=O` (stereo not given) the same measures were -4.69%, -5.26% and -3.43%.
In the same order, the values of `CN(C)c1cccc2c(S(=O)(=O)Nc3cccc(CCN4CCC(N5CCCCC5)CC4)c3)cccc12` are 0.3%, -3.51% and -0.34%.
Regarding `O=C(Nc1cccc(CN2CCN(C(=O)c3cccc(F)c3)CC2)c1)c1cccs1`, the inhibition in experiment [1] was 0.66%; in experiment [2], 1.04%; in experiment [3], -0.67%.
In the same order, the values of `O=C(Cc1ccc[n+]([O-])c1)Nc1cccc(-c2cccc(-c3nc4cc(F)ccc4[nH]3)c2)c1` are 1.61%, 1.76% and 4.13%.
In the same order, the values of `O=C(c1ccc(Cl)cc1)C1CCCN(C2CCN(CCc3ccccc3)CC2)C1` (stereo not given) are 12.5%, 17.3% and 13.8%.
In the same order, the values of `Oc1ccc2c(CNC3CCCCC3)c(O)ccc2c1CNC1CCCCC1` are -0.71%, 0.24% and 0.34%.
`O=C(c1ccc(Cl)cc1)N1CCOC(CCN2CCC(c3ccccc3)CC2)(c2ccc(Cl)c(Cl)c2)C1` (stereo not given): the inhibition was 0.85% in experiment [1], -0.89% in experiment [2] and -0.89% in experiment [3].
With `COc1cccc(-c2ccc3ccnc(N)c3c2)c1`, the figures for the inhibition in experiment [1], in experiment [2] and in experiment [3] were 4.14%, 4.24% and 2.03%, respectively.
For the molecule `Cc1cccc2nc(-c3cccc(-c4ccc(NC(=O)c5c[nH]cn5)cc4)c3)[nH]c12`, the results for the inhibition in experiment [1], in experiment [2] and in experiment [3] were -0.79%, -0.73% and -1.26%, respectively.
In the same order, the values of `Cc1ccc(-c2cc(C(=O)Nc3ccc(S(=O)(=O)N4CCCCC4)cc3)[nH]n2)c(O)c1` are 0.86%, 1.9% and -0.53%.
In the same order, the values of `CC(=O)NC1=NC(C)(C)N(OCc2ccc(Cl)c(Cl)c2)C(NC(C)=O)=N1` are -0.21%, -0.25% and -1.61%.
With `Oc1ccc2[nH]c(-c3cccc(F)c3)nc2c1CN1CCC(O)(c2ccccc2)CC1`, the inhibition in experiment [1] is 3.21%; in experiment [2], 4.5%; in experiment [3] it was 1.7%.
For `COCC(C)n1c(C)cc(C(=O)CSc2nnc(Nc3ccccc3)s2)c1C` (stereo not given) the same measures were 1.18%, 1.49% and -0.94%.
For the molecule `COc1ccc2nccc(N3CCCN(CCNCc4ccc5c(n4)NC(=O)CS5)CC3)c2n1`, the inhibition in experiment [1] was -4.21%; in experiment [2] it was -0.98%; in experiment [3], 3.94%.
In the same order, the values of `CC(C)C[C@@H](/C=N/N1CCOC1=O)NC(=O)[C@H](CC(C)C)NC(=O)c1ccc(OCCN2CCOCC2)cc1` are 1.39%, 6.46% and 3.93%.
For `COC(=O)c1cccc(CNCc2cccc(-c3cccc(-c4nc5cc(F)ccc5[nH]4)c3)c2)c1` the same measures were 5.23%, 5.92% and 4.97%.
In the same order, the values of `c1cc(Cc2ccc(Nc3c4ccccc4nc4ccccc34)cc2)cc(Nc2c3ccccc3nc3ccccc23)c1` are 5.95%, 5.85% and 2.19%.
On to `O=C(c1cc(C(=O)Nc2ccc(F)cc2)c(=O)n(-c2ccc(F)cc2)c1)c1cc(Cl)ccc1O`, for which the values for the inhibition in experiment [1], in experiment [2] and in experiment [3] were 0.23%, 2.19% and 0.22%, respectively.
For `COc1cc2nc(NCc3nc4ccccc4[nH]3)nc(N)c2cc1OC` the same measures were 11%, 11.9% and 10.3%.
In the same order, the values of `O=C(NCCCc1ccccc1)c1csc(C2CCCN(C(=O)c3ccc(O)c(-c4ccccc4)c3)C2)n1` (stereo not given) are 2.11%, 0.46% and -4.23%.
For `O=C(Nc1cc(F)cc(F)c1)N1CCOC(CCN2CCC3(CCc4ccccc43)CC2)(c2ccc(Cl)c(Cl)c2)C1` (stereo not given) the same measures were 3.28%, 3.01% and 1.78%.
For the molecule `COc1cc(Nc2ccnc3ccc(C(F)(F)F)cc23)cc(OC)c1OC`, the figures for the inhibition in experiment [1], in experiment [2] and in experiment [3] were 18.2%, 23.1% and 12.6%, respectively.
Turning to `O=C1Nc2cccc3c2C1(CCCCCN1CCC(c2c[nH]c4ccncc24)CC1)CCC3` (stereo not given), the values for the inhibition in experiment [1], in experiment [2] and in experiment [3] were 1%, 2.45% and -0.95%, respectively.
With `CCc1cc2c(=O)c(-c3nc(C)cs3)c(N)oc2c(CN2CCCCC2)c1O`, the inhibition came to 3.22% in experiment [1], 2.22% in experiment [2] and 3.34% in experiment [3].
For `CN1CCN(c2cc(NC(=O)Nc3ccc(-c4ccncc4)c(Cl)c3)ccc2Br)CC1` the same measures were 10.9%, 8.89% and 10.5%.
For `O=C(Nc1cccc(OC2CCN(Cc3ccccc3)CC2)c1)c1ccc([N+](=O)[O-])cc1` the same measures were 4.89%, 4.94% and 4.55%.
Turning to `Oc1ccc(C=NNC(S)=Nc2cccc3ccccc23)c(O)c1`, the inhibition was determined as 4.86% in experiment [1], 4.96% in experiment [2] and 2.47% in experiment [3].
For `Cn1nccc1C(=O)NCCNCc1ccc(-c2cccc(-c3nc4cc(C(F)(F)F)ccc4[nH]3)c2)cc1` the same measures were 0.63%, 1.93% and 2.51%.
Regarding `O=C(NC1CCC(CCN2Cc3ccc(Br)cc3C2)CC1)c1cccc(-c2cccnc2)c1` (stereo not given), the inhibition in experiment [1] was 3.16%; in experiment [2], 4.93%; in experiment [3], -1.16%.
For `Clc1ccc(-c2cnc3ccc(NCc4ccncc4)nn23)cc1` the same measures were 2.08%, 0.84% and -0.5%.
